Consider 13 molecules from PubChem BioAssay.

Assay [1] is described as follows: circadian clock period modulators, cell-based, LOPAC library, luminescence reporter (AID 2774).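 Further: values are relative to mean of DMSO wells on each plate.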 The conditions noted are these: circadian reporter cells, at 7 µM, actives lie on both sides.
Assay [2] is described as follows: hESC survival regulators, cell-based (AID 493140).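 Further: cells exposed to compounds for four days before counting.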 The conditions noted are these: human embryonic stem cell survival screen; stronger effect = higher value.
For assay [3], the system named is Hepatitis C virus NS3 helicase. Put plainly: HCV NS3 helicase inhibitors, primary screen, biochemical, fluorescence polarization, LOPAC1280 library (AID 687035; in the data active means inhibition above about 37%). The conditions noted are these: Purified HCV NS3 helicase, Cy5-dT15 ssDNA binding fluorescence polarization; stronger effect = higher value; concentration not given here.
Assay [4] in a line: Cy5 fluorescence quenching or enhancement artefacts, artefact control for HCV NS3 helicase inhibitor project, biochemical, LOPAC1280 (AID 687037). The conditions noted are these: Cy5-DNA-NS3h complex fluorescence interference counterscreen.
The test system of assay [5] is Aerobactin synthetase IucA (Klebsiella pneumoniae, hypervirulent). As to the kind of experiment: IucA enzyme inhibition, biochemical, LOPAC library, absorbance readout (AID 1346212).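 Further: 100% = no compound wells and 0% = no enzyme wells.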 As to conditions: IucA enzyme assay, absorbance (OD) readout; stronger effect = lower value;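 tested at 8 µM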.
Assay [6] can be described thus: sensitizers of A549 cells to miR-34 induction, primary screen, imaging, A549 dox-inducible miR-34, nuclei and caspase counts (AID 1347080;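 active means compounds whose cell count with miR-34 switched on is under 0.7 times the count with it off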). The conditions noted are these: A549 miR-34 inducible, Hoechst nuclei count, 48 h.
A short description of assay [7]: phospholipid biosynthesis inhibitors in animal cells, primary screen, cell-based, LOPAC library, screen 4 (AID 1347384). The conditions noted are these: phospholipid biosynthesis inhibition screen, at 10 µM.
Assay [8] can be described thus: viability rescue of complex I mutant cybrids, primary screen, cell-based, galactose medium, ATP luminescence (AID 1645843;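 active means z-score of at least 1.8 in each of two replicates, scored against plate mean and spread of sample wells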;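 further: positive z means more ATP and so rescue of galactose-driven cybrid death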). As to conditions: complex I mutant cybrid cells, 72 h, stronger effect = higher value.
Assay [9] in a line: survival rescue of mitochondrial mutant cells in low glucose, primary screen, MELAS cybrids, Rieske KO mouse fibroblasts, CellTiter-Glo (AID 1508586;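 active means mean z-score across replicates of 1.96 or higher in either the MELAS or the Rieske mutant cell line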;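 further: z relative to plate mean and SD of compound and empty wells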). For orientation: ATP-based viability assays read luminescence as a measure of living cells.
Assay [10] can be described thus: growth inhibition of DIPG glioma cells, dose response, cell-based, SU-DIPG-IV, MIPE4.0, CellTiter-Glo, qHTS (AID 1347063; cut-off not given, nearly all actives have AC50 up to about 30 µM;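 further: compound exposure lasted 48 hours before the viability readout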). As to conditions: SU-DIPG-IV viability, CellTiter-Glo ATP luminescence.
The nature of assay [11]: inhibitors of Cryptococcus chitosan production, flow cytometry, Cibacron Brilliant Red staining (AID 1347148).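 Further: compound exposure lasted three days at 37 degrees C.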 The conditions noted are these: Cryptococcus neoformans chitosan, stronger effect = lower value; at 10 µM unless noted.
Assay [12] in a line: growth inhibition of DIPG glioma cells, dose response, cell-based, SU-DIPG-XVII, MIPE5.0, CellTiter-Glo, qHTS (AID 1347060; cut-off not given, nearly all actives have AC50 up to about 26 µM;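 further: cells exposed to compound for 48 hours before viability readout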). The conditions noted are these: SU-DIPG-XVII viability, CellTiter-Glo ATP luminescence.
Assay [13] can be described thus: growth inhibition of DIPG glioma cells, dose response, cell-based, SU-DIPG-XIII, MIPE4.0, CellTiter-Glo, qHTS (AID 1347061; cut-off not given, nearly all actives have AC50 up to about 37 µM;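 further: cells exposed to compound for 48 hours before readout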). The conditions noted are these: SU-DIPG-XIII viability, CellTiter-Glo ATP luminescence.
A short description of assay [14]: viability loss in pontine glioma line – cell-based, SU-DIPG-XXV, MIPE5.0, CellTiter-Glo, qHTS, dose response (AID 1347065; cut-off not given, nearly all actives have AC50 up to about 26 µM;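 further: cells exposed to compound for 48 hours before ATP readout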). The conditions noted are these: CellTiter-Glo ATP luminescence.
A short description of assay [15]: SU-DIPG-VI glioma cell viability, MIPE4.0 library, CellTiter-Glo luminescence, qHTS (AID 1347066; cut-off not given, nearly all actives have AC50 up to about 30 µM;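 further: cells exposed to compound for 48 hours before readout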). As to conditions: CellTiter-Glo ATP luminescence.
A short description of assay [16]: JHH-DIPG-1 glioma cell viability, MIPE5.0 library, CellTiter-Glo luminescence, qHTS (AID 1347067; cut-off not given, nearly all actives have AC50 up to about 26 µM;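 further: cells exposed to compound for 48 hours before readout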). The conditions noted are these: JHH-DIPG-1 glioma viability, CellTiter-Glo ATP luminescence.
Setting [17] is: measured here: relative caspase fold change +Dox/-Dox.
[18] abbreviates: measured here: total cells with miR-34 induction, stronger effect = lower value.
[19] abbreviates: measured here: total cells without miR-34 induction.

Molecules are shown by their SMILES. “And” between values parts separate entries of the source, which are not always exact repeats. Equal entries are not always repeated. Results filed as inconclusive are left out. The source made the active and inactive calls. Unless noted, how the calls were made is not given here.

For orientation: inhibition means the relative decrease from the control value, in per cent. Usually remaining activity stands for the signal under treatment as a percentage of the control signal. In the case of `CC1(C(=O)O)C2CCC(O2)C1(C)C(=O)O` (centres undefined), in assay [1], the period change was 0.3 h (inactive). Besides, the survival in assay [2] was 0.417 (inactive). Moreover, in assay [3], the inhibition is -5% (inactive). Besides, the fluorescence ratio (interference) in assay [4] was 1 (inactive). Also, the remaining activity in assay [5] was 118% (inactive). Moreover, the fold change in assay [6] (stronger effect = lower value) was 0.789 (inactive); in assay [6] (setting [17]), 1.91. Further, the values for the cell count in [6] (setting [18]) and in assay [6] (setting [19]) were 286 and 362, respectively. The outcome in [7] was inactive. Also, in assay [8], the z-score is -1.46 (inactive).

Regarding `CC(N)[C@H](O)c1ccc(O)c(O)c1` (some centres undefined), in [1], the period change was -0.05 h (inactive). Moreover, in assay [3], the inhibition is 0% (inactive). Moreover, in assay [4], the fluorescence ratio (interference) is 1 (inactive). The remaining activity in assay [5] was 122% (inactive). In addition, the fold change was 0.943 (inactive) in assay [6] (stronger effect = lower value) and 1.34 in assay [6] (setting [17]). Besides, the figures for the cell count in assay [6] (setting [18]) and in [6] (setting [19]) were 10200 and 10800, respectively. For the same molecule, the result in assay [7] was inactive. Also, the z-score in assay [8] was -0.925 (inactive).

In the case of `CSc1ccc(C(=O)c2[nH]c(=O)[nH]c2C)cc1`, in assay [5], the remaining activity was 118% (inactive).

Regarding `CN1CCc2cc(O)cc3c2[C@H]1Cc1ccc(O)c(O)c1-3`, the period change in [1] is 0.03 h (inactive). In addition, the inhibition in assay [3] is -2% (inactive). For the same molecule, the fluorescence ratio (interference) in [4] is 1 (inactive). Further, in assay [5], the remaining activity is 101% (inactive). Moreover, the fold change in assay [6] (stronger effect = lower value) is 1.01 (inactive); in [6] (setting [17]), 1.15. Besides, the cell count in [6] (setting [18]) worked out at 9530; in assay [6] (setting [19]) it was 9390. The molecule was classed as inactive in assay [7]. The z-score in [8] was -1.03 (inactive).

As to `NCCc1ccc(S(=O)(=O)F)cc1`, the period change in [1] was -0.1 h (inactive). Also, the inhibition in [3] was -2% (inactive). Moreover, the fluorescence ratio (interference) in [4] was 0.9 (inactive). In addition, in assay [5], the remaining activity is 99.4% (inactive). For the same molecule, the fold change in assay [6] (stronger effect = lower value) is 1.01 (inactive) and 0.94 (inactive); in assay [6] (setting [17]) it was 0.956 and 0.406. Besides, the cell count in assay [6] (setting [18]) is 10400 and 7770; in [6] (setting [19]), 10400 and 8270. Moreover, in assay [7], the result was inactive. Moreover, the z-score in [9] (MELAS cybrid survival, CellTiter-Glo 48 h, stronger effect = higher value) was -0.305 (inactive); in [9] (Rieske KO mouse fibroblast survival, CellTiter-Glo 72 h) it was -1.62; in assay [8] it was 0.125 (inactive).

As usually defined, the AC50 is the concentration at which the activity in the assay is half-maximal. For the molecule `Cc1c(C(=O)c2cccc3ccccc23)c2cccc3c2n1[C@H](CN1CCOCC1)CO3`, the period change in [1] was -0.065 h (inactive). For the same molecule, in [2], the survival is 106 (inactive). For the same molecule, the inhibition in assay [3] is -8% (inactive). Moreover, the fluorescence ratio (interference) in assay [4] is 1 (inactive). For the same molecule, the remaining activity in assay [5] was 99.8% (inactive). For the same molecule, the AC50 in assay [10] was 9.35 µM (active). Besides, the fold change in [6] (stronger effect = lower value) was 0.941 (inactive) and 0.94 (inactive); in [6] (setting [17]), 1.39 and 1.17. Besides, the cell count in [6] (setting [18]) is 5730 and 5540; in [6] (setting [19]), 6090 and 5900.

Consider `c1ccc2c(N3CCNCC3)cccc2c1`, for which the period change in assay [1] was 0.19 h (inactive). The inhibition in [3] was -1% (inactive). For the same molecule, the fluorescence ratio (interference) in assay [4] is 1 (inactive). Besides, the remaining activity in [5] is 77.2% (inactive). The fold change in assay [6] (stronger effect = lower value) was 0.966 (inactive); in [6] (setting [17]), 1.06. Also, the cell count amounted to 8750 in assay [6] (setting [18]) and 9060 in assay [6] (setting [19]). In assay [7], the result was inactive. Also, in assay [8], the z-score is -0.255 (inactive).

Turning to `CC(=O)[C@H]1CCC2C3CC[C@H]4C[C@H](O)CC[C@]4(C)C3CC[C@@]21C` (some centres undefined), the period change in [1] is -0.055 h (inactive). Further, in assay [3], the inhibition is 0% (inactive). In addition, in [4], the fluorescence ratio (interference) was 1 (inactive). In [5], the remaining activity is 95.7% (inactive). The fold change in assay [6] (stronger effect = lower value) was 1.03 (inactive); in assay [6] (setting [17]), 0.981. For the same molecule, the cell count was determined as 10100 in assay [6] (setting [18]) and 9760 in [6] (setting [19]). Besides, in assay [7], the call was inactive. The z-score in assay [8] is -0.6 (inactive).

For the molecule `Ic1ccccc1CNC1C2CCN(CC2)C1C(c1ccccc1)c1ccccc1` (centres undefined), the period change in assay [1] is 0.145 h (inactive). In addition, the inhibition in assay [3] is -8% (inactive). Moreover, the fluorescence ratio (interference) in [4] is 0.9 (inactive). The remaining activity in assay [5] was 98.2% (inactive). For the same molecule, the figures for the fold change in [6] (stronger effect = lower value) and in [6] (setting [17]) were 0.485 (active) and 0.281, respectively. Besides, the cell count in assay [6] (setting [18]) was 329; in [6] (setting [19]) it was 679. In addition, in [7], the call was inactive. Moreover, the z-score in assay [8] is -1.29 (inactive).

On to `O=[N+]([O-])c1ccc2nc(N3CCNCC3)ccc2c1`, for which the period change in [1] was -0.09 h (inactive). Further, in [3], the inhibition was -1% (inactive). In addition, the fluorescence ratio (interference) in [4] is 1 (inactive). For the same molecule, the remaining activity in [5] is 117% (inactive). Moreover, the fold change was 1.07 (inactive) in assay [6] (stronger effect = lower value) and 1.56 in assay [6] (setting [17]). The cell count in [6] (setting [18]) amounted to 8660; in assay [6] (setting [19]) it was 8090. In addition, the call in assay [7] was inactive. Also, the z-score in [8] is -1.12 (inactive).

Turning to `N#CC(C#N)=Cc1ccc([N+](=O)[O-])c(O)c1`, the period change in [1] is -0.02 h (inactive). Besides, the survival in assay [2] is 124 (inactive). The remaining activity in assay [5] was 80.4% (inactive). Further, the fold change in assay [6] (stronger effect = lower value) was 0.901 (inactive) and 1.08 (inactive); in assay [6] (setting [17]), 1.46 and 1.27. In addition, the cell count in assay [6] (setting [18]) is 4360 and 6240; in assay [6] (setting [19]) it was 4840 and 5770. The fold fluorescence in assay [11] is 5.5 [at 232.4 µM] (inactive).

Turning to `COC[C@H]1OC(=O)c2coc3c2[C@@]1(C)C1=C(C3=O)C2CCC(=O)[C@@]2(C)C[C@H]1OC(C)=O` (some centres undefined), in assay [1], the period change was -0.52 h (inactive). In assay [2], the survival is 37.8 (inactive). Further, the inhibition in assay [3] was -1% (inactive). Besides, the fluorescence ratio (interference) in assay [4] is 1 (inactive). Also, in assay [5], the remaining activity is 109% (inactive). The AC50 was 5.25 µM (active) in assay [12]; 23.5 µM (active) in assay [13]; 3.72 µM (active) in [10]; 2.63 µM (active) in assay [14]; 18.7 µM (active) in assay [15]; 4.17 µM (active) in assay [16]. In addition, the fold change was 1.01 (inactive) in assay [6] (stronger effect = lower value) and 1.88 in [6] (setting [17]). In addition, the figures for the cell count in [6] (setting [18]) and in assay [6] (setting [19]) were 3350 and 3320, respectively. Also, the molecule was called inactive in assay [7]. Further, the z-score in assay [8] was 0.165 (inactive).

Regarding `CCCN1CCc2cc(O)cc3c2[C@H]1Cc1ccc(O)c(O)c1-3`, the period change in [1] was 0.415 h (inactive). Also, the inhibition in assay [3] is 1% (inactive). For the same molecule, the fluorescence ratio (interference) in assay [4] is 1 (inactive). For the same molecule, the remaining activity in [5] was 99.8% (inactive). The fold change in assay [6] (stronger effect = lower value) was 0.922 (inactive); in assay [6] (setting [17]) it was 1.32. Also, the cell count in [6] (setting [18]) is 9400; in [6] (setting [19]), 10200. Also, in assay [7], the result was inactive. Also, the z-score in assay [8] was -0.965 (inactive).
